Several values for one entry are separate records, joined by “and”; a condition that tells them apart may be missing. Equal entries are not always repeated. Among all 16,000 compounds or so, about 4,000 (25%) were called active. Not shown: some 26% with an inconclusive outcome. Calls follow the shape of the dose curve; as a rule, active = well fitted curve in the direction sought with a large enough effect; inconclusive = small, poorly fitted or top-dose-only effect, or effect the other way; inactive = no such curve, though single readings can be large or run the other way. These entries were drawn from the full list. Some compounds were tested as several samples or in several runs, with calls that do not always agree. Square brackets hold non-standard residues; d marks the D form. Peptide text beside a SMILES is read from it.
Target: Cytochrome P450 2C9 (Homo sapiens) (UniProt P11712)
Sequence (P11712 whole entry, looked up): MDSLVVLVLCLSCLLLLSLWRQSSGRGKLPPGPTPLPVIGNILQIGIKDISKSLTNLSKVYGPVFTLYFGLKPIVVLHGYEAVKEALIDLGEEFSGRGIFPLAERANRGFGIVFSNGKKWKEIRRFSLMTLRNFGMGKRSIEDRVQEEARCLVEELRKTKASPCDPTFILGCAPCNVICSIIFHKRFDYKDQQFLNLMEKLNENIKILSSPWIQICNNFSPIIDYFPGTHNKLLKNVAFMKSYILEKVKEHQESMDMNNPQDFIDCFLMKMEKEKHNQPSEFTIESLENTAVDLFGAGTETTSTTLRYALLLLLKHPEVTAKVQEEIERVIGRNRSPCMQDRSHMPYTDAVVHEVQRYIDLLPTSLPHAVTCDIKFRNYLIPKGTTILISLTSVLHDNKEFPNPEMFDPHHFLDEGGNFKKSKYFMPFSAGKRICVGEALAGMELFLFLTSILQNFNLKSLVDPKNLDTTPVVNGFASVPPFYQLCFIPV
Assay: Cytochrome panel assay with activity outcomes
Settings: recombinant CYP, pro-luciferin dealkylation, luminescence, p450-cyp2c9; series mostly up to 57.1 µM; activity, negative = inhibition: at the top concentration
% is scaled to controls: 0 for no effect and ±100 for the full control effect.

SMILES | activity, negative = inhibition | AC50
CCCCCOc1ccc(NC(=O)C(=O)NCCC2=CCCCC2)cc1 | -0.0982% (inactive) | 
O=C1Nc2ccccc2C(O)(C(=O)NCc2ccc3c(c2)OCO3)N1c1ccc(Cl)c(Cl)c1 (stereo unspecified) | -27.3% (inactive) | 
COc1ccc(C(=O)Nc2nc3c(s2)Cc2cc(OC)ccc2-3)cc1 |  | 5.62 µM (active)
COc1ccc(C(O)c2nccn2Cc2ccccc2)cc1 (stereo unspecified) | -11.9% (inactive) | 
COC(=O)c1nn(-c2ccc(OC)cc2)c(=O)cc1Oc1cccc(Cl)c1 | -7.52% (inactive) | 
CC1=CC(=O)C=CC1(C)C(Cl)(Cl)Cl (stereo unspecified) | -19.5% (inactive) | 
Cc1cnc(CNc2nc(-c3ccoc3)nc3ccccc23)cn1 | -6.46% [at 2.29 µM] (inactive) | 
O=C1c2ccccc2NC(c2ccc(F)cc2)N1Cc1ccco1 (stereo unspecified) |  | 3.16 µM (active)
COc1ccc(C(C)=O)c(OC(=O)c2ccco2)c1 | -23.6% (inactive) | 
CCOC(=O)c1cnc(-c2ccccc2)nc1Oc1ccccc1 |  | 6.31 µM (active)
C1=C(CN2CCOCC2)COc2c1cccc2OC[C@@H]1CNCCO1 | 13.9% (inactive) | 
Cc1ccc2c(c1)N(CC(=O)NCc1cccs1)C(=O)C(C)O2 (stereo unspecified) | 24.4% (inactive) | 
CCNCCCNCCCNCCCNCC | 25.3% (inactive) | 
O=C(CC(c1ccccc1)c1ccccc1)NCC1CCCO1 (stereo unspecified) |  | 20 µM (active)
O=C(c1cnccn1)N1CCC2(CC1)CN(Cc1cc(C(F)(F)F)cc(C(F)(F)F)c1)C2 | 2.54% (inactive) | 
O=C1CCCC=C1[C@@H](O)C1CCCCC1 | 14.2% [at 11.4 µM] (inactive) | 
S=C(Nc1ccccc1)N1CCCCC1 | -28.5% (inactive) | 
COC(=O)C(NC(=O)c1ccc(Cl)cc1)(Nc1nc(C)cs1)C(F)(F)F (stereo unspecified) |  | 8.91 µM (active)
O=C1CCCC=C1[C@H](O)c1ccc([N+](=O)[O-])cc1 | -18.1% [at 11.4 µM] (inactive) | 
Cn1c(CN2CCOCC2)nnc1SCc1ccccc1 | 0.914% (inactive) | 
CC(=O)C1=NOC(CNC(=O)c2c(-c3ccccc3Cl)noc2C)C1 (stereo unspecified) | -24.8% (inactive) | 
Cc1ccccc1NC(=O)CN1CCC(n2nnc3ccccc32)CC1 | -20.6% (inactive) | 
CCN(CC)C[C@@H](O)CN1CCCCc2nc(C)c(C)cc21 | -1.31% [at 11.4 µM] (inactive) | 

SMILES | activity, negative = inhibition | AC50
CN(C)CCCO[C@H]1[C@H]([C@H](O)CO)O[C@H]2OC(C)(C)O[C@@H]21 | 10.1% (inactive) | 
Cc1cc(C)c(O)c(Cc2cccc(Cc3cc(C)cc(C)c3O)c2O)c1 | 11.7% [at 11.4 µM] (inactive) | 
COc1ccc(C(=O)CCN(C)C)c2ccccc12 |  | 3.98 µM (active)
O=C(O)CCCCCNC(=O)c1ccccc1Br | -16.4% (inactive) | 
N[C@H](CO)C(=O)NCC(=O)O (H-[dS]-Gly-OH) | 7.87% [at 11.4 µM] (inactive) | 
CN(C)C(=O)/N=N\C(=O)N(C)C | -6.5% (inactive) | 
Cc1cc(C)cc(-n2c(O)c(C=NC3CCS(=O)(=O)C3)c3ccccc3c2=O)c1 (stereo unspecified) |  | 4.47 µM (active)
CCn1c(SCC(=O)Nc2ccc3c(c2)OCCO3)nc2c(c1=O)SC(C)C2 (stereo unspecified) |  | 2 µM (active)
COc1cccc(C(=O)n2c(SC)nc3cc4c(cc32)OCCO4)c1 |  | 20 µM (active)
O=C1c2ccccc2C(=O)N1CC1c2ccccc2CCN1S(=O)(=O)c1ccccc1 (stereo unspecified) |  | 3.16 µM (active)
O=C(Cc1ccc(S(=O)(=O)N2CCOCC2)s1)Nc1nc2c(s1)CCCC2 |  | 15.8 µM (active)
COCCn1c(=O)c(-c2cccc(Cl)c2)nc2cncnc21 | -28.7% (inactive) | 
O=C(O)[C@H]1CCCN(CCC=C(c2ccccc2)c2ccccc2)C1 |  | inactive and 7.94 µM (active)
CCOC(=O)N1CCC(NC(=O)CSCc2cnn(-c3ccccc3)c2-n2cccc2)CC1 |  | 4.47 µM (active)
NC(N)=Nc1ccc(Cl)cc1 | 27% (inactive) | 
Cc1ccc(S(=O)(=O)N[C@H]2COC(=O)[C@@H](Cc3ccccc3)NC(=O)[C@@H](C)COC(=O)C/C=C\[C@@H]2C)cc1 | 7.81% [at 11.4 µM] (inactive) and -8.92% [at 11.4 µM] (inactive) | 
O=C(O)C1CCCCC1C(=O)Nc1cc(Cl)ccc1Cl (stereo unspecified) | -16% (inactive) | 
COc1ccc(/C=C(/C(=O)Nc2ccccc2C(=O)NC(C)C)c2ccccc2)cc1 |  | 10 µM (active)
O=c1c(-c2ccccc2)nc2cnc(N3CCNCC3)nc2n1-c1ccccc1 | -22% (inactive) | 
CC(=O)N1CCC2(CCCN(Cc3nccs3)C2)CC1 | -25.5% (inactive) | 
CC1=c2c(oc3cc(O)c(Nc4c(C)cc(O)cc4O)c(C)c23)=CC(=O)C1=Nc1c(C)cc(O)cc1O |  | 3.16 µM (active)
C[C@@H]1O[C@@H](n2cc(F)c(=O)[nH]c2=O)[C@H](O)[C@@H]1O | 25.7% (inactive) | 
Cc1ccc(C(=O)COC(=O)CNC(=O)Cc2ccccc2)cc1[N+](=O)[O-] |  | 14.1 µM (active)

SMILES | activity, negative = inhibition | AC50
CN1CCN(c2ncc3ncc(=O)n(C[C@H]4CCCO4)c3n2)CC1 | -1.28% (inactive) | 
CCOc1ccc(CCNC(=O)C2CC(=O)N(C3CCCC3)C2)cc1OCC (stereo unspecified) | -18.7% (inactive) | 
c1ccc2c(N3CCOCC3)nc(-c3ccoc3)nc2c1 | 11.8% [at 2.29 µM] (inactive) | 
C[C@@H](CC(=O)O)[C@@H](N)C(=O)O | -21.2% (inactive) | 
COc1ccc(C2C(C(=O)N3CCOCC3)CCC(=O)N2c2ccc(OC)cc2)cc1 (stereo unspecified) | -18.2% (inactive) | 
S[C@@H]1CCCN(Cc2ccccc2)C1 | -2.17% [at 11.4 µM] (inactive) | 
Cc1nc(SCC(=O)Nc2c(C)n(C)n(-c3ccccc3)c2=O)nc(C)c1C | 31.5% (inactive) | 
CCCc1nnc(SCC(=O)N2CCCCC2)n1CC1CCCO1 (stereo unspecified) | 16.6% (inactive) | 
OCCN(Cc1ccccc1)Cc1cccc(Cl)c1Cl |  | 3.98 µM (active)
COc1ccc2oc(=O)c(NC(=O)C3CCCCC3)cc2c1 | -3.66% (inactive) | 
CCOc1cccc(NC(=O)CSc2nc(C)c3c(c2C#N)CCCC3)c1 | -7.91% (inactive) | 
CC(=O)C[C@H](c1ccc([N+](=O)[O-])cc1)c1c(O)c2ccccc2oc1=O |  | 0.631 µM (active)
CC(C)N=c1cc2n(-c3ccc(Cl)cc3)c3ccccc3nc-2cc1Nc1ccc(Cl)cc1 | -15.2% [at 25.6 µM] (inactive) | 
Cc1ccccc1-c1ccc2ncnc(NC3CC3)c2c1 | 19.9% [at 2.29 µM] (inactive) | 
O=C(OCC(=O)c1cccs1)c1cccc(C(=O)OCC(=O)c2cccs2)n1 |  | 8.91 µM (active)
O=S(=O)(c1cccc2nsnc12)N1CCCC1 |  | 3.55 µM (active)
CC(C)CCNC1=NCCCCC1 | 3.84% (inactive) | 
c1ccc(-c2nc(NCc3cccnc3)c3ccccc3n2)cc1 |  | 3.55 µM (active)
Cc1nc(NC(=O)c2ccccc2)sc1-c1csc(Nc2cccc(Cl)c2)n1 |  | 3.55 µM (active)
C[C@@H]1NC(=O)C/C=C\[C@@H](C)[C@@H]2C=C[C@H](O)[C@@H](COC(=O)[C@H](C)NC(=O)C/C=C\[C@@H](C)[C@@H]3C=C[C@H](O)[C@@H](COC1=O)O3)O2 | 5.32% [at 11.4 µM] (inactive) | 
CCC(=O)Nc1ccc2c(c1)C(=O)c1ccccc1C2=O |  | 3.16 µM (active)
CN(C)c1ccc(N=Cc2nc(-c3ccccc3)oc2O)cc1 |  | 7.08 µM (active)
CCn1c(=O)[nH]c2cc(Cl)c(Cl)cc21 | 7.2% (inactive) | 

SMILES | activity, negative = inhibition | AC50
CCOc1ccc(OCc2ccc(C(=O)NCc3cccnc3)o2)cc1 |  | 12.6 µM (active)
COC(=O)C1=C(C)OC(N)=C(C#N)C1c1cc(OC)ccc1OC (stereo unspecified) |  | 5.01 µM (active)
COc1ccc(NC(=O)N2CCC3(CC2)CCN(C(=O)c2ccco2)CC3)cc1 | -28.3% (inactive) | 
Cn1c(=O)c2[nH]c(-c3ccccc3)nc2n(C)c1=O | -14.3% (inactive) | 
Cc1ccc(NC(=O)/C(=C\c2ccc([N+](=O)[O-])cc2)NC(=O)c2ccccc2)cc1 |  | 11.2 µM (active)
CC(=O)Nc1sc2c(c1CN1CCN(C)CC1)CCCC2 | -27.7% (inactive) | 
Cc1ccc(OCC(=O)Nc2ccc(S(=O)(=O)Nc3onc(C)c3C)cc2)cc1 |  | 17.8 µM (active)
Cc1ccc(-c2ccc(CCC(=O)O)o2)cc1 | -27.5% (inactive) | 
CCOc1ccc(/C=C/C2=Cc3c(sc(NC(=O)CSc4n[nH]c(N)n4)c3C#N)C(C)(C)C2)cc1 |  | 10 µM (active)
COC(=O)[C@@]1(Cc2ccc(OC)cc2)[C@H]2c3cc(C(=O)N(C)C)[nH]c3C[C@H]2CN1C(=O)c1ccccc1 |  | 3.98 µM (active)
Cc1ccc(C)c(C(=O)CN2C(=O)c3ccccc3S2(=O)=O)c1 | -7.55% (inactive) | 
Nc1nc(-c2cccs2)cs1 | -11.3% (inactive) | 
ClC(Cl)(Cl)C(N1CCN(c2ccccc2)CC1)N1CCN(c2ccccc2)CC1 | 18.4% [at 11.4 µM] (inactive) | 
Cc1nn(CC(O)COc2ccc3c(c2)CCC3)c(C)c1Br (stereo unspecified) | -23.7% (inactive) | 
Cc1ccc(C2C3=C(CCCC3=O)Nc3nc(SCC(=O)NCc4ccco4)[nH]c(=O)c32)cc1 (stereo unspecified) |  | 5.01 µM (active)
COC(=O)[C@@]1(Cc2ccc(OC)cc2)[C@H]2c3cc(C(=O)N4CCCC4)n(CCCNc4ncc(C(F)(F)F)cc4Cl)c3C[C@H]2CN1C(=O)c1ccccc1 |  | 7.94 µM (active)
COc1cccc2[nH]c3c(N4CC(C)CC(C)C4)ncnc3c12 (stereo unspecified) |  | 10 µM (active)
CC1=NC(C)(C)Cc2ccccc21 | -5.09% (inactive) | 
COc1ccccc1CN1CC[C@@]2(CCCN(C(C)=O)C2)C1 | 18% (inactive) | 
CCCCSCc1nc2nc(Cl)c(Cl)nc2[nH]1 |  | 0.501 µM (active)
Cc1nn(CCc2n[nH]c(=S)n2-c2ccc(F)c(Cl)c2)c(C)c1[N+](=O)[O-] | -22% (inactive) | 
N=C(N)SCC(=O)O | -5.65% [at 11.4 µM] (inactive) | 
